Screening results as filed in PubChem.
TRHR agonist – qHTS for Small Molecule Agonists and Allosteric Enhancers of Human TRH Receptor: Primary Screen for Agonists | AID 493084, 2011 | activation, % at 2 µM | 360,000 compounds, 0.18% hits | Thyrotropin-releasing hormone receptor (Homo sapiens), P34981 | TRHR cells, calcium flux fluo-8, FDSS agonist mode
Target sequence (P34981 whole entry, looked up): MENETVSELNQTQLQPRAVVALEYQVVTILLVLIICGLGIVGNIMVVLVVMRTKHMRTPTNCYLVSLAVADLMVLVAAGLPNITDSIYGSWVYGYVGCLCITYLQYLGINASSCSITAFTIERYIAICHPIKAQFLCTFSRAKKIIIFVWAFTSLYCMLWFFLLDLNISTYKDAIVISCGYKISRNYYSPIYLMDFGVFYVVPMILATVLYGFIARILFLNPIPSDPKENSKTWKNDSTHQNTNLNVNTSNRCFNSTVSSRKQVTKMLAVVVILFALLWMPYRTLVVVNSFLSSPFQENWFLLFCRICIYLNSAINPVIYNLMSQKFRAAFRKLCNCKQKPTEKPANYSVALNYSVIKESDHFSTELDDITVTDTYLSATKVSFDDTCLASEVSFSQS
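Steps: seed TRHR cells overnight; add fluo-8 no-wash Ca dye, RT 30 min–1.5 h; record 10 s baseline; pin-transfer compounds; monitor fluorescence 1 cycle/s for the agonist window. Calcium increases flag candidate agonists.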
D1 PAM – Potentiators of Human D1 Dopamine Receptor: qHTS; 360,000 compounds, 0.036% hits; D(1A) dopamine receptor (Homo sapiens), P21728; HEK293 TREx D1 cells, calcium flux, dopamine EC20 potentiation; potentiation, % at 10 µM; AID 504651, 2011; in the data active = potentiation above about 30%
D1 ag – Allosteric Agonists of the Human D1 Dopamine Receptor: qHTS; D(1A) dopamine receptor (Homo sapiens), P21728; HEK293 T-REx D1 cells, calcium flux, agonist mode; activation, % at 2 µM; 360,000 compounds, 1% hits; AID 504660, 2011
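Agonism was scored from calcium flux recorded over 180 s (1 read/s) after pintool compound addition, following a 10-cycle baseline. Cells were inducible force-coupled HEK293 TREx D1, plated overnight at 30 C and loaded with no-wash calcium dye.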
TRHR PAM – qHTS for Small Molecule Agonists and Allosteric Enhancers of Human TRH Receptor: Primary Screen for Enhancers; TRHR cells, fluo-8 calcium fluorescence, EC20 TRH enhancement; 360,000 compounds, 0.66% hits; enhancement, % at 2 µM; in the data active = enhancement above about 30%
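TRHR-expressing cells loaded with fluo-8 calcium dye were read kinetically (ex 480/em 530) during compound addition, then stimulated with an EC20 of TRH (10 nM final). Enhancement of the Gq-mediated intracellular calcium response was scored.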
D1 antagonist – Antagonist of Human D 1 Dopamine Receptor: qHTS; activity change, negative = inhibition, % at 10 µM; AID 504652, 2011; HEK293 TREx D1 cells, calcium flux, dopamine EC80; hits give low values; 360,000 compounds, 3.2% hits; in the data active = activity change below about -30%
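Cells carrying a force-coupled, tetracycline-inducible human D1 receptor report calcium flux. Each well gets a 10 s baseline, compound with 180 s monitoring, then an EC80 dopamine stimulus with a second 180 s kinetic read.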
Large screens that a line does not name were inactive. This is a sample that favours compounds with a hit; in the whole collection about 4.6% have one here. Cut-off read from the data, not from the text of the source, unless noted: active = activation above about 30%; inactive = the rest.

O=C(Nc1ccccc1C(F)(F)F)C1CCN(c2nnc(-n3cccc3)s2)CC1	none
CSc1cccc(NS(=O)(=O)c2ccc3[nH]cc(C(=O)N4CCCCCC4)c(=O)c3c2)c1	none
O=[N+]([O-])c1ccc(/C=N/Nc2nc(N3CCCC3)nc(N3CCCC3)n2)o1	none
Cc1cccnc1NC(=O)CNC(=O)COc1ccccc1	TRHR PAM 33.1
Cc1ccc(C(=O)OCCOc2cccc(Cl)c2)cc1S(=O)(=O)N1CCOCC1	D1 ag 31
CCN1CCN(C(c2ccc(OC)cc2)c2c(O)cc(C)n(CCOC)c2=O)CC1 (stereo not given)	none
Cc1ccc(NC(=O)COC(=O)c2ccc3c(c2)OCCO3)cc1S(=O)(=O)N1CCOCC1	none
O=C(NCC1CCCO1)C1CC(c2ccc(Cl)c(Cl)c2)=NO1 (stereo not given)	D1 antagonist -32
Cn1cc(S(=O)(=O)c2ccc(Cl)cc2)c(=O)c2cc(F)c(N3CCOCC3)cc21	none
O=C(N/N=C/c1cc(Br)cs1)C(O)c1ccccc1 (stereo not given)	none
COc1ccc(C)cc1NC(=O)c1c(C(=O)Nc2cccc(C)c2C)sc2nc(C)cc(=O)n12	none
O=C(CC(c1ccccc1)c1ccccc1O)NCCN1CCOCC1 (stereo not given)	D1 antagonist -53
CC(C)OC(=O)c1c(NC(=O)C2c3ccccc3Oc3ccccc32)sc2c1CCCC2	none
CCOC(=O)c1cc(C)sc1/N=C/C1C(=O)CC(C)(C)CC1=O	none
Cc1ccc2[nH]c(CSc3nnc(NC(=O)c4ccccc4C)s3)cc(=O)c2c1	none
Cc1c(CN2CCC(CO)(Cc3cccc(C(F)(F)F)c3)CC2)c2ccccc2n1C	D1 ag 82
Cc1ccc(-c2c(C(=O)N/N=C/c3ccoc3)nnn2-c2nonc2N)cc1	D1 ag 44
O=C(N/N=C\c1cccc(OC(=O)c2ccco2)c1)c1ccc2c(c1)OCO2	TRHR PAM 33.5
COCCCNC(=S)N1CCCN(c2nc3c(C)c(C)ccc3cc2C#N)CC1	D1 antagonist -42
N#C/C(=C(/O)CSc1nnc(Cc2cccs2)n1C1CCCCC1)c1nc2ccccc2[nH]1	none
CSc1ccccc1NC(=O)c1cccs1	D1 antagonist -65
CN(c1ccc(OCC(=O)OCC(=O)Nc2ccc(F)cc2)cc1)S(=O)(=O)c1ccc(Cl)cc1	D1 antagonist -56
CCc1nc2ccc(C(=O)Nc3ccc4c(c3)OCO4)cc2nc1CC	TRHR PAM 39
COc1ccc(Cn2c(=O)c3oc4ccccc4c3n(CC(=O)Nc3c(C)cccc3C)c2=O)cc1	none
Cn1cc(C(=O)NCN2CCCCC2)c2ccccc21	D1 antagonist -40
Cc1ccc(S(=O)(=O)N2CCN(C(=O)COC(=O)CCOc3ccccc3C)CC2)cc1	D1 antagonist -36.2
CCCC[C@]12Cc3ccccc3[C@H](O1)C1=C(O2)C(=O)c2ccccc2C1=O	none
Cc1cccc(-n2ncc(C(=O)NCc3ccco3)c2C2CCN(C(=O)OC(C)(C)C)CC2)c1	none
CC(OC(=O)CCCN=C1NS(=O)(=O)c2ccccc21)C(=O)c1ccccc1 (stereo not given)	D1 ag 44.9
COCCNC(=S)N1CCCN(c2nc3cc(C)ccc3cc2C#N)CC1	none
Cc1ccc(NC(=O)CSc2ccc(-c3ccccn3)nn2)c(C)c1	none
COc1cc(CNn2c(C)n[nH]c2=S)cc(Cl)c1OCc1ccc(F)cc1	D1 ag 37.4
COc1cc(/C=C(/C#N)c2nc3ccccc3c(=O)[nH]2)ccc1O	D1 ag 34.3
CC(C)N1C(=O)C(O)(C2COC(C)(C)CC2=O)c2ccccc21 (stereo not given)	TRHR PAM 33
COc1ccc(CNc2nc3ccccc3n2CCN2CCCCC2)c(OC)c1	D1 antagonist -41
Cc1nnc(SCc2nc(-c3ccc(Cl)cc3)no2)n1-c1ccc(F)cc1	D1 antagonist -33.2
Cc1ccc(Cl)cc1N1CCN(C(=O)CCS(=O)(=O)c2ccc3c(c2)oc(=O)n3C)CC1	none
Cc1cccc2c1-c1sc(C(=O)N(C)c3cccc(Cl)c3)cc1CO2	none
CCc1ccccc1NC(=O)c1cccc(NC(=O)/C=C/c2ccco2)c1	D1 antagonist -36
CCc1ccccc1NC(=O)Cn1nnc(-c2nc(-c3ccc(C)cc3)no2)c1N	none
COc1ccc(Nc2nc(-c3cccs3)cs2)c(OC)c1	none
O=C(CSc1ccccc1C(=O)O)NC1CCCCCC1	D1 antagonist -39
C=C(C)c1cc2c(s1)c1cnn(Cc3ccccc3F)c(=O)c1n2C	none
Cc1cccc(NC(=O)C2CCN(S(=O)(=O)c3ccc4c(c3)CCCN4C(=O)C3CCC3)CC2)c1	none
COc1ccc(O)c(C(=O)c2cnc3c(c2)c(C)nn3C)c1	none
COc1ccc(NC(=O)NCCCN2CCc3ccccc3C2)cc1	none
CCCOc1ccc(C(=O)N2CCCc3ccccc32)cc1	D1 antagonist -45
CCc1c(C)c2cc(Cl)c(O)c(CN(C)C)c2oc1=O	none
COc1ccc(NC(=O)CSc2nncs2)cc1S(N)(=O)=O	D1 antagonist -31.7
COc1ccc(F)c(CN2CCC(CO)(Cc3cccc(C(F)(F)F)c3)CC2)c1	none
CCOc1ccc(-c2c(C)nn3c(C)c(C(=O)NCC(C)c4ccccc4)cnc23)cc1OCC (stereo not given)	none
Nc1c2c(nc3ccc(Br)cc13)N(C1CCCCC1)CC2	none
COCCNC(=O)c1cc(-c2ccc(-c3ccccc3)cc2)nc2ccccc12	none
Cc1ccc(C(=O)NCc2ccc(N(C)C)cc2)cc1NC(=O)c1nsc2ccccc12	none
CC(C)CCNc1nc2c(S(=O)(=O)c3ccc(Br)cc3)nnn2c2ccsc12	none
CCCCNC(=O)CSc1nnc(-c2ccc(S(=O)(=O)N3CCCC3)cc2)n1C	D1 antagonist -68
Cc1oc(-c2cccc(Cl)c2)nc1CSc1nncn2c1cc1occc12	none
COc1ccccc1NC(=O)N(Cc1cccs1)Cc1cc2cc3c(cc2[nH]c1=O)OCO3	D1 antagonist -34
CCN(CC(=O)NCc1cccs1)C(=O)C1CC(=O)N(c2ccc(OC)cc2OC)C1 (stereo not given)	D1 antagonist -33.9
O=C(CCCN1C(=O)/C(=C\c2cccs2)SC1=S)Nc1ccccn1	none
Cc1cc2nc(-c3cccc(NC(=O)COc4ccc(C(C)C)cc4)c3)oc2cc1C	none
Cc1ccc(CSc2ncc(Cl)c(C(=O)NCCc3ccc(S(N)(=O)=O)cc3)n2)cc1	none
